According to PubChem BioAssay:

Experiment: optical density shifts of acrAB sulA E. coli – strain DRC41, OD650, 48 h, E. coli filamentation inducer project, primary screen (AID 1152);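 note: E. coli MC1000 strain DRC41 lacking acrAB efflux pump and sulA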
Settings: higher = more signal, called active from +8 up or from −8 down

z-score, inactive:
C=CC[C@@]12N=C(c3ccc(OCCCO)cc3)O[C@@H]1c1ccccc1N(CCS(=O)(=O)c1ccccc1)C2=O -0.309
CN(C)CCCNC(=O)[C@@]1(C)c2ccccc2C(=O)N(Cc2cc(C(F)(F)F)cc(C(F)(F)F)c2)[C@H]1c1ccc(CO)cc1 -1.2
CC(C)NC(=O)[C@@]1(C)c2ccccc2C(=O)N(C(C)C)[C@H]1c1ccc(CO)cc1 -0.508
O=C(N1CCCCC1)[C@@]1(Cc2ccccc2)COC(c2ccc(OCCCO)cc2)=N1 0.436
O=C1C[C@@](C(=O)NCC(F)(F)F)(c2ccc([N+](=O)[O-])cc2)[C@@H](c2ccc(CO)cc2)N1C1CCCCC1 -0.0786
O=C1c2ccccc2[C@](Cc2ccccc2I)(C(=O)NCc2ccccc2)[C@H](c2ccc(CO)cc2)N1C1CCCCC1 1.28
C=CC[C@@]1(C(=O)N2CCCCC2)N=C(c2ccc(OCCCO)cc2)O[C@@H]1c1ccccc1 0.659
C=CCOC(=O)[C@@H]1[C@H]2C(=O)O[C@H](c3ccccc3)[C@H](c3ccccc3)N2[C@H](c2ccc(OCCOC(=O)[C@H]3C[C@H]4C(=O)N[C@@H](CCCC[N+](C)(C)C)C(=O)N4[C@H]3c3ccc(O)cc3)cc2)[C@@]12C(=O)Nc1ccc(I)cc12 -0.451
C[C@H]1ON(c2ccc(C(=O)OC(C)(C)C)cc2)[C@@H](c2ccc(O)cc2)[C@@H]1C(=O)N1C(=O)OC[C@@H]1c1ccccc1 -0.569
Cc1c(NC(=O)/C(C#N)=C/C=C/c2ccccc2[N+](=O)[O-])c(=O)n(-c2ccccc2)n1C 0.56
CC(C)(C)OC(=O)CC[C@]1(C(=O)NCCN2CCOCC2)N=C(c2ccc(OCCCO)cc2)O[C@H]1c1ccccc1N=[N+]=[N-] -0.105
CCOC(=O)[C@H]1C/C=C/C[C@H](C(=O)OCC)C(=O)O[C@H]2[C@@H](OC)O[C@H](CO)[C@@H](OC(=O)Nc3ccc(OC)cc3)[C@@H]2OC1=O 1.04
O=C1NC(=O)C2C1C=CC(C(O)c1c(F)cccc1Cl)N2Nc1ccccn1 (stereo not given) -0.805
COc1ccc([Si](C)(C)[C@@H]2[C@@H](CCO)O[C@]3(C(=O)N(Cc4cccc(N5C(=O)c6ccccc6Oc6ccccc65)c4)c4ccccc43)[C@H]2C)cc1 0.705
Cc1ccc(S[C@]2(C(=O)NCc3ccccc3)CC(=O)N(C(C)C)[C@@H]2c2ccc(CO)cc2I)cc1 0.0841
CC(C)CCC[C@@H](C)[C@H]1CC[C@@]2(C)C3=C(CC[C@]12C)[C@@]1(C)CC[C@H](OC(=O)c2ccc(Br)cc2)C(C)(C)C1CC3 (stereo not given in full) 3.37
NC(=O)N1C(=O)C2C(C1=O)C1C=C(c3ccc(CO)cc3)C2C(C2CC2)N1Cc1sc2ccccc2c1Cl (stereo not given) 0.421
C=CCN1C(=O)[C@@]2(O[C@@H](CCn3cc([C@H](O)c4ccccc4)nn3)[C@H]([Si](C)(C)c3ccc(OC)cc3)[C@H]2C)c2ccccc21 0.508
CC1CC/C=C\[C@H]2OC34C=CCN(CCN5CCOCC5)C(=O)[C@H]3N(CCO)C(=O)[C@@H]4C2C(=O)O1 (stereo not given in full) 0.413
C=CCOC(=O)[C@H]1[C@@H]2C(=O)O[C@@H](c3ccccc3)[C@@H](c3ccccc3)N2[C@@H](c2ccc(OCCOC(=O)[C@H]3C[C@H]4C(=O)N[C@@H](Cc5ccccc5)C(=O)N4[C@H]3c3ccc(O)cc3)cc2)[C@]12C(=O)Nc1ccc(I)cc12 -0.783
COc1ccc(C#Cc2ccc3c(c2)[C@]2(C(=O)N3)[C@H](C(=O)N3CCc4cc(OC)c(OC)cc4C3)[C@H]3C(=O)O[C@H](c4ccccc4)[C@H](c4ccccc4)N3[C@@H]2c2ccc(O)cc2)cc1 -0.658
O=C1O[C@@H](c2ccccc2)[C@@H](c2ccccc2)N2[C@@H](c3ccccc3OCCO)[C@]3(C(=O)Nc4ccccc43)[C@@H](C(=O)NC[C@H](O)c3ccccc3)[C@H]12 -0.275
C[C@]1(C(=O)NC2CC2)c2ccccc2C(=O)N(Cc2ccc(OC(F)(F)F)cc2)[C@H]1c1ccc(CO)cc1 0.323
NC(=O)NCC#Cc1ccc2c(c1)[C@]1(C(=O)N2)[C@H](C(=O)Nc2nc3ccccc3s2)[C@H]2C(=O)O[C@H](c3ccccc3)[C@H](c3ccccc3)N2[C@@H]1c1ccc(O)cc1 0.996
COc1ccc(CCNC(=O)[C@@]2(Sc3ccc(C)cc3)CC(=O)N(Cc3cc(C(F)(F)F)cc(C(F)(F)F)c3)[C@@H]2c2ccc(CO)cc2I)cc1 0.0818
CN(C)CCCNC(=O)[C@@H]1c2ccccc2C(=O)N(Cc2ccc(OC(F)(F)F)cc2)[C@H]1c1ccc(CO)cc1 0.532
COCCCNC(=O)[C@@]1(Sc2ccc(C)cc2)CC(=O)N(C2Cc3ccccc3C2)[C@@H]1c1ccc(CO)cc1I -0.713
CCCCC(CC)C(O)C1C=CC2C(=O)N(c3ccccc3)C(=O)C2N1Nc1ccc([N+](=O)[O-])cc1 (stereo not given) -0.999
CC(C)C(=C=CC[C@@H](O)c1ccccc1OCCO)C[C@@H](O)COCc1ccccc1 1.6
C[C@H]1C2=C3C(CC[C@H]4C(OCc5ccc(F)cc5C(F)(F)F)OC[C@](C)([C@@H]34)N(C(=O)OC(C)(C)C)C2)C2COC(=O)OCC21 (stereo not given in full) -2.42
CCOC(=CC(=O)OC)CC(O)c1cccc(Cl)c1 (stereo not given) 1.04
COc1cc(OC)c(C(O)C2C=CC3C(=O)N(c4ccccc4)C(=O)C3N2Nc2ccc(C#N)cc2)cc1Br (stereo not given) -0.652
CN(C)CCCNC(=O)[C@@H]1c2ccccc2C(=O)N(CC23CC4CC(CC(C4)C2)C3)[C@H]1c1ccc(CO)cc1 0.0377
COc1cc2c(cc1OC)CN(C(=O)[C@H]1[C@@H]3C(=O)O[C@@H](c4ccccc4)[C@@H](c4ccccc4)N3[C@@H](c3ccc(OCCO)cc3)[C@]13C(=O)Nc1ccc(C#CCCO)cc13)CC2 0.0836
COCCOC(=O)N1C(=O)[C@@]2(c3cc(C#CC4=CCCCC4)ccc31)[C@H](c1ccccc1OCCO)N1[C@H](c3ccccc3)[C@H](c3ccccc3)OC(=O)[C@H]1[C@@H]2C(=O)N1CCc2cc(OC)c(OC)cc2C1 -0.26
